Our source for the cytotoxicity call values is the antibiotic and cytotoxicity screens of Wong et al. (2023).

Structures are written as SMILES. The campaign covered roughly 39,000 compounds. About 1,500 (3.8%) were called active. The sample as a whole holds a higher share of actives than the screen did.

The subject of this assay is HSkMC (human skeletal muscle cells). The experiment in a line: cytotoxicity call (relative viability < 0.9). To be noted: 10 µM.
Take `C[C@@H]1CCCCO[C@H](CN(C)C(=O)Nc2ccc(F)cc2)[C@@H](C)CN([C@H](C)CO)C(=O)c2cc(NC(=O)Nc3ccc4c(c3)OCO4)ccc2O1`: the cytotoxicity call was “inactive”.
The same measure for `C[C@@H]1CN([C@@H](C)CO)C(=O)Cc2cc(NC(=O)Nc3ccc(F)cc3)ccc2O[C@@H]1CN(C)C(=O)Nc1ccc(C(F)(F)F)cc1`: “inactive”.
As to `C[C@H](CO)N1C[C@H](C)[C@H](CN(C)Cc2ccc(Cl)c(Cl)c2)OCc2ccccc2-c2c(n(C)c3ccccc23)C1=O`, the cytotoxicity call was “inactive”.
As for `C[C@H]1CCCCO[C@@H](CN(C)S(=O)(=O)c2cccs2)[C@@H](C)CN([C@@H](C)CO)C(=O)c2cc(NC(=O)NC3CCCCC3)ccc2O1`, the cytotoxicity call was “inactive”.
For `CO[C@H]1CN(C)C(=O)c2ccc(NS(=O)(=O)CC(F)(F)F)cc2OC[C@H](C)N(C(=O)NC(C)C)C[C@H]1C`, the cytotoxicity call was “inactive”.
The result for `CC[C@@]1(O)C[C@H](O[C@H]2C[C@H](N(C)C)[C@H](O[C@H]3C[C@H](O)[C@H](O[C@H]4CCC(=O)[C@H](C)O4)[C@H](C)O3)[C@H](C)O2)c2c(cc3c(c2O)C(=O)c2c(O)cccc2C3=O)[C@H]1C(=O)OC` reads “active”; that for `O=C(O)Cc1cccc(OCCCN(Cc2cccc(C(F)(F)F)c2Cl)CC(c2ccccc2)c2ccccc2)c1`, “inactive”.
For the compound `CO[C@@H]1CN(C)C(=O)c2ccc(NC(=O)CN(C)C)cc2OC[C@@H](C)N(C(=O)c2ccncc2)C[C@H]1C`, the cytotoxicity call is “inactive”.
With `COc1ccc(CN(C)C[C@H]2OCCCC[C@H](C)Oc3ccc(NC(=O)Nc4cccc5ccccc45)cc3C(=O)N([C@@H](C)CO)C[C@H]2C)cc1`, the cytotoxicity call is “inactive”.
Regarding `C[C@@H]1CN([C@@H](C)CO)C(=O)Cc2cc(NS(=O)(=O)c3ccc(Cl)cc3)ccc2O[C@@H]1CN(C)Cc1ccc(C(F)(F)F)cc1`, the cytotoxicity call is “active”.
As to `COC1=C(N)C(=O)c2nc(-c3nc(C(=O)O)c(C)c(-c4ccc(OC)c(OC)c4O)c3N)ccc2C1=O`, the cytotoxicity call was “active”.
As to `COc1ccc(CN(C)C[C@H]2Oc3ccc(NC(=O)Nc4ccc(C(F)(F)F)cc4)cc3C(=O)N([C@H](C)CO)C[C@@H]2C)cc1`, the cytotoxicity call is “inactive”.
The result for `COc1ccc(NC(=O)Nc2ccc3c(c2)C(=O)N([C@H](C)CO)C[C@@H](C)[C@H](CN(C)Cc2ccc(Cl)c(Cl)c2)OCCCC[C@@H](C)O3)cc1` reads “active”; that for `COc1ccc2c3c([nH]c2c1)[C@H](CO)N(Cc1ccc(cc1)Cl)C[C@]13CN(CCc2ccccc2)C1`, “active”.
Take `C[C@H](CO)N1C[C@H](C)[C@@H](CN(C)C(=O)Nc2ccc3c(c2)OCCO3)OCc2cnnn2CCCC1=O`: the cytotoxicity call is “inactive”.
With `C[C@H]1CN([C@@H](C)CO)C(=O)c2cccc(NC(=O)Nc3cccc4ccccc34)c2O[C@@H]1CN(C)C(=O)NC1CCCCC1`, the cytotoxicity call is “inactive”.
For the compound `O=C(C[C@@H]1CC[C@@H]2[C@H](COC[C@@H](O)CN2C(=O)c2ccc3c(c2)OCO3)O1)NCCN1CCCC1`, the cytotoxicity call is “inactive”.
For the compound `COc1ccc(NC(=O)Nc2ccc3c(c2)C(=O)N([C@@H](C)CO)C[C@@H](C)[C@@H](CN(C)S(=O)(=O)c2cccs2)OCCCC[C@H](C)O3)cc1`, the cytotoxicity call was “inactive”.
On to `CN1C(=O)c2cc(NC(=O)c3ccc(C(F)(F)F)cc3)ccc2OC[C@@H]2O[C@H](CC(=O)NC3Cc4ccccc4C3)CC[C@H]21`, for which the cytotoxicity call was “inactive”.
On to `CO[C@H]1CN(C)C(=O)c2cc(NC(=O)NC3CCCCC3)ccc2OC[C@@H](C)N(CCc2ccccc2)C[C@@H]1C`, for which the cytotoxicity call was “active”.
The result for `C[C@@H]1CN([C@@H](C)CO)C(=O)c2cc(NS(=O)(=O)c3ccc(F)cc3)ccc2O[C@@H](C)CCCCO[C@@H]1CN(C)Cc1ccc(C(F)(F)F)cc1` reads “inactive”.
